Experimental findings from PubChem BioAssay (EPA / NIEHS) are described below.

Records with an inconclusive call do not appear. The source made the active and inactive calls. How the source made its calls: active means hit-call score of the fitted dose curve at least 0.9, where 1 is the maximum; inconclusive means response in the unintended direction; inactive means score below 0.9.

For test [1], the target named is human Peroxisome Proliferator-activated Receptor alpha (PPARa), PPARA (gene 5465) (UniProt Q07869). Description: ATG_PPARa_TRANS: Attagene TRANS-FACTORIAL HepG2 Assay for human Peroxisome Proliferator-activated Receptor alpha (PPARa) (AID 2283001). Summed up:
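Reporter transcripts quantified by RT-PCR plus capillary electrophoresis after 24 h treatment, fitted upward relative to DMSO. Cells: human HepG2 transiently carrying multiple GAL4-UAS reporter units driven by NR-Gal4 chimeras.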

Test [2] addresses human Peroxisome Proliferator-activated Receptor delta (PPARd), PPARD (gene 5467) (UniProt Q03181). Description: ATG_PPARd_TRANS: Attagene TRANS-FACTORIAL HepG2 Assay for human Peroxisome Proliferator-activated Receptor delta (PPARd) (AID 2283002). Summed up:
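Read-out is induced reporter mRNA, quantified by RT-PCR with fluorescent labelling and capillary electrophoresis after 24 h dosing. Cells are HepG2 transiently carrying multiple GAL4-UAS reporter units driven by exogenous NR-GAL4 chimeras; DMSO serves as baseline.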

Test [3] addresses Peroxisome proliferator-activated receptor gamma (Homo sapiens) (UniProt P37231). Description: ATG_PPARg_TRANS: Attagene TRANS-FACTORIAL HepG2 Assay for human Peroxisome Proliferator-activated Receptor-gamma (PPARg) (AID 2283007). Summed up: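 Chimeric NR-Gal4 transactivation is measured in transiently transfected HepG2 cells by reporter mRNA induction at 24 h. Detection uses RT-PCR with fluorescent labelling and capillary electrophoresis; DMSO defines baseline.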

The target in test [4] is Nuclear receptor subfamily 1 group I member 2 (Homo sapiens) (UniProt O75469). Nature of the test: ATG_PXR_TRANS: Attagene TRANS-FACTORIAL HepG2 Assay for human Pregnane X Receptor (PXR) (AID 2283008). In outline: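 Trans-factorial format: exogenous NR-Gal4 fusion activity, not endogenous factor, in transfected human HepG2 liver cells. After 24 h dosing, RNA isolated, reverse-transcribed, amplified and resolved by capillary electrophoresis; induction scored versus DMSO.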
Chain of Nuclear receptor subfamily 1 group I member 2 (Homo sapiens) (O75469 whole entry, looked up, the tested form may be a part): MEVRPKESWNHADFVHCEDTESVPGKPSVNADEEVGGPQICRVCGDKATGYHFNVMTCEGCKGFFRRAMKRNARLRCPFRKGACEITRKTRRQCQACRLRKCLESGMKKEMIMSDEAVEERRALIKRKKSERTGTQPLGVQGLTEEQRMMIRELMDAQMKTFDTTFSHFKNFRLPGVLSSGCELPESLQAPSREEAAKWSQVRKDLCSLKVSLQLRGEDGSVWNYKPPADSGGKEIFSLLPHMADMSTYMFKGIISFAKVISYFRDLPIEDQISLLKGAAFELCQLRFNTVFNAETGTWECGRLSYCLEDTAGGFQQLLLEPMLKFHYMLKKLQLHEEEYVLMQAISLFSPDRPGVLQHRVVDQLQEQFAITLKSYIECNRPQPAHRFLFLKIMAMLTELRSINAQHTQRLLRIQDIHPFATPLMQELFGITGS

Test [5] concerns the target human RAR-related Orphan Receptor beta (RORb), RORB (gene 6096) (UniProt Q92753). Description: ATG_RORb_TRANS: Attagene TRANS-FACTORIAL HepG2 Assay for human RAR-related Orphan Receptor beta (RORb) (AID 2283010). Summed up: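 Transfect HepG2 with multiple GAL4-UAS reporter transcription units; dose chemicals for 24 h; isolate RNA, reverse-transcribe and PCR-amplify reporter sequences; label, digest and resolve fragments by capillary electrophoresis; fit increases relative to DMSO.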

In test [6] the target is human Retinoic Acid Receptor gamma (RARg), RARG (gene 5916) (UniProt P13631). Description: ATG_RARg_TRANS: Attagene TRANS-FACTORIAL HepG2 Assay for human Retinoic Acid Receptor gamma (RARg) (AID 2283009). Summed up: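 TRANS format measured activity of exogenous NR-GAL4 fusion (RARg) in transfected HepG2 liver cells after 24 h dosing. Induced reporter RNA was detected by RT-PCR/capillary electrophoresis fluorescence, analysed in the positive direction against DMSO.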
Chain of human Retinoic Acid Receptor gamma (RARg), RARG (gene 5916) (P13631 whole entry, looked up, the tested form may be a part): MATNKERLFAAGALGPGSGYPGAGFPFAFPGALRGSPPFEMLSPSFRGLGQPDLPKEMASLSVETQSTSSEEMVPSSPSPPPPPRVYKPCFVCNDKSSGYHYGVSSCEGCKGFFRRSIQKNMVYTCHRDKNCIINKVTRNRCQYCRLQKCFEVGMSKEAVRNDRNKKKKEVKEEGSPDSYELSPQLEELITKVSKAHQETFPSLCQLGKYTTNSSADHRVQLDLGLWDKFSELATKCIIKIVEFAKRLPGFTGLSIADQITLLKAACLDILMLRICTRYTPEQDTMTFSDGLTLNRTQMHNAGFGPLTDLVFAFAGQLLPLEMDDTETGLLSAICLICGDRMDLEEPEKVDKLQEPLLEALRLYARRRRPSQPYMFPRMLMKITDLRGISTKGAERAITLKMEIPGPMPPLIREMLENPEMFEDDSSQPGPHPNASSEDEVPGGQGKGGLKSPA

Test [7] concerns the target human Retinoic Acid Receptor beta (RARb), RARB (gene 5915) (UniProt P10826). Description: ATG_RARb_TRANS: Attagene TRANS-FACTORIAL HepG2 Assay for human Retinoic Acid Receptor beta (AID 2283004). Summed up:
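Induction of reporter mRNA from a chimeric RARb-Gal4 construct was measured by RT-PCR, FAM labelling, HpaI digestion and capillary electrophoresis. Measurements followed 24 h compound treatment of transiently transfected human HepG2 liver cells, with DMSO as baseline.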

Chain of Peroxisome proliferator-activated receptor gamma (Homo sapiens) (P37231 whole entry, looked up, the tested form may be a part): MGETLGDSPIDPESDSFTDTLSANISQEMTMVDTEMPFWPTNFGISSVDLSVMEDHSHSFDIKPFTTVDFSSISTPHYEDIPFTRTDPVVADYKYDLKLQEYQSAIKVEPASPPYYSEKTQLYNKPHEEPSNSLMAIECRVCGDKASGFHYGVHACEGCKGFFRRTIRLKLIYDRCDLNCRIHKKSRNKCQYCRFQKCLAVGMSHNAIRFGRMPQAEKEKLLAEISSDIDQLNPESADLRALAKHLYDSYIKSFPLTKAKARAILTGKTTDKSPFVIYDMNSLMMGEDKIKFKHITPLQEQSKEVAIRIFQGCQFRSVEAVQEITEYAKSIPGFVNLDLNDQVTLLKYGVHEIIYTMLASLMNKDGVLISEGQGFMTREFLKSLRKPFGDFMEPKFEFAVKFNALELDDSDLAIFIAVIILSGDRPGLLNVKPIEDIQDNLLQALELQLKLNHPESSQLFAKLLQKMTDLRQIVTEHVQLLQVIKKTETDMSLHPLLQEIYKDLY
Chain of human Retinoic Acid Receptor beta (RARb), RARB (gene 5915) (P10826 whole entry, looked up, the tested form may be a part): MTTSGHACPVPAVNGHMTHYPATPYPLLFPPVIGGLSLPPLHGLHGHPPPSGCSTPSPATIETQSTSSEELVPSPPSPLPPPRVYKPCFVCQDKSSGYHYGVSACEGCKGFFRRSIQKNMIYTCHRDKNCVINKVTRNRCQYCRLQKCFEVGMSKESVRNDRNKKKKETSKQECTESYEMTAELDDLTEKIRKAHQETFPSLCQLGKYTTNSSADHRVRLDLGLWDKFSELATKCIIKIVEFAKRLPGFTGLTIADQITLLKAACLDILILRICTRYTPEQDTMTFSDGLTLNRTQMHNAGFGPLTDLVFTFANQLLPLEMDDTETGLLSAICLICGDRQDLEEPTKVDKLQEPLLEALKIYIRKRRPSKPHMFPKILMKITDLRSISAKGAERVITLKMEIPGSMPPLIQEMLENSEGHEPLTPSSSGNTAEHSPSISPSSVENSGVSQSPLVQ
Chain of human Peroxisome Proliferator-activated Receptor delta (PPARd), PPARD (gene 5467) (Q03181 whole entry, looked up, the tested form may be a part): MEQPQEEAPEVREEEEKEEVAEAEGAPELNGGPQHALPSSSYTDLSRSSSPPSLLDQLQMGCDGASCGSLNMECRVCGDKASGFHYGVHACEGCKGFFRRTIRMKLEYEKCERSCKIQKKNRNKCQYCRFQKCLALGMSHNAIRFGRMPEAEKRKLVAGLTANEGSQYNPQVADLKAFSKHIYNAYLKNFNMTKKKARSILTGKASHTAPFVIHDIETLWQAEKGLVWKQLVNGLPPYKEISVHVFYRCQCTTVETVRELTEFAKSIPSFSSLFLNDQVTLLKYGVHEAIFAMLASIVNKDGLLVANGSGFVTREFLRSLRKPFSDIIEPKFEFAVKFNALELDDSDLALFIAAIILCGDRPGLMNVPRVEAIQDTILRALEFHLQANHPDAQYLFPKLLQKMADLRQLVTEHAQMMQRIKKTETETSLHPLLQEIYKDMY
Chain of human RAR-related Orphan Receptor beta (RORb), RORB (gene 6096) (Q92753 whole entry, looked up, the tested form may be a part): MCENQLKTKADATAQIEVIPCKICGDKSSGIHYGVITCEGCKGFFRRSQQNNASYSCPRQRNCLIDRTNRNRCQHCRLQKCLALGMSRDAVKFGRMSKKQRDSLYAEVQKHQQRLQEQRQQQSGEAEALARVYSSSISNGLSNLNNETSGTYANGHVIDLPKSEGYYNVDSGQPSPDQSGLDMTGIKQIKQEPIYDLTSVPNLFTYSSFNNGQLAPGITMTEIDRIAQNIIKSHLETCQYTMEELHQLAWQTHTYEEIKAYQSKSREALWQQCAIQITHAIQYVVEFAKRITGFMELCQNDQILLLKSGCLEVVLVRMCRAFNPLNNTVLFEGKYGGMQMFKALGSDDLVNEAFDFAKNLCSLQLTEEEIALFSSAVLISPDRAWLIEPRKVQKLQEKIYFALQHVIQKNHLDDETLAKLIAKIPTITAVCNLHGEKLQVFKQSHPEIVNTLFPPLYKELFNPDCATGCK
Chain of human Peroxisome Proliferator-activated Receptor alpha (PPARa), PPARA (gene 5465) (Q07869 whole entry, looked up, the tested form may be a part): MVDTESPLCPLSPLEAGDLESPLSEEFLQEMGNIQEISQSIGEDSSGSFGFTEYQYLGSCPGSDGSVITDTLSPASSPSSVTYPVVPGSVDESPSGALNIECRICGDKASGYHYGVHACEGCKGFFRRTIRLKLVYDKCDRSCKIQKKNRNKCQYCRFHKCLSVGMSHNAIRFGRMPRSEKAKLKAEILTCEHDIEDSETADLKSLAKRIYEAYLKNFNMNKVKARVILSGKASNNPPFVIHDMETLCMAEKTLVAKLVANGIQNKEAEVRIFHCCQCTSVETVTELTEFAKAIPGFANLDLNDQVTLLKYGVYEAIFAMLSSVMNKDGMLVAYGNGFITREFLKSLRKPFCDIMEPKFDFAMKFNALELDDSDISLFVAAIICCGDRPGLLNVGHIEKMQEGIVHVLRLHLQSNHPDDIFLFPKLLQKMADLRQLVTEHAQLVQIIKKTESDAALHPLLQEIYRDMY

Turning to `CCCCCCCCSCc1cc(C)c(O)c(CSCCCCCCCC)c1`, the outcome in test [1], in test [2], in test [3], in test [4] and in test [5] was inactive.

In the case of `CCCCCCCCOS(=O)(=O)O`, in test [1], the call was inactive. Also, the concentration at half-maximal activity (AC50) (commonly the concentration at which the activity in the assay is half-maximal) in test [3] is 47.6 µM (active).

Turning to `CCCCCCCCCCO[C@@H]1O[C@H](CO)[C@@H](O)[C@H](O)[C@H]1O`, the compound was classed as inactive in test [1], in test [2], in test [3] and in test [6].

In the case of `CCO[Si](CCC#N)(OCC)OCC`, the result in test [1], in test [3] and in test [4] was inactive.

On to `C=CC(O)CCCCC` (stereo not drawn), for which the compound was called inactive in test [1] and in test [3].

With `COC(=O)C(C)Oc1ccc(Oc2ncc(C(F)(F)F)cc2Cl)cc1` (stereo not drawn), the result in test [1], in test [2] and in test [5] was inactive. Besides, the AC50 is 48.9 µM (active) in test [3] and 40.6 µM (active) in test [4].

Turning to `c1ccc2scnc2c1`, the result in test [1] and in test [3] was inactive.

As to `O=Cc1ccccc1O`, the compound was called inactive in test [1], in test [2], in test [3], in test [4] and in test [5].

As to `CCC(C)C1CCCCC1=O` (stereo not drawn), the compound was called inactive in test [1], in test [7], in test [3], in test [4] and in test [5].

On to `CCOCC(C)O` (stereo not drawn), for which the call in test [1], in test [2] and in test [5] was inactive.

In the case of `C=C(C)C(=O)OCCC[Si](OC)(OC)OC`, the compound was classed as inactive in test [1], in test [7], in test [4] and in test [5].

Regarding `CC(=O)Nc1cc(S(=O)(=O)O)cc2cc(S(=O)(=O)O)c(N=Nc3ccccc3)c(O)c12`, the outcome in test [1], in test [2], in test [3], in test [4] and in test [5] was inactive.

As to `CC/C=C\CCOC(C)OCC` (stereo not drawn), the compound was called inactive in test [1], in test [2], in test [3], in test [4] and in test [5].

As for `CCOC(=O)COC(=O)c1ccccc1C(=O)OCC`, the compound was classed as inactive in test [1] and in test [3].

As to `c1coc(CNc2ncnc3nc[nH]c23)c1`, the call in test [1], in test [2], in test [3] and in test [5] was inactive.

With `CCCCCCCCCCCCOC(C)=O`, the compound was called inactive in test [1], in test [2], in test [3], in test [4] and in test [5].

Take `CCCCCC1C(=O)CCC1CC(=O)OC` (stereo not drawn): the outcome in test [1], in test [7], in test [3], in test [4] and in test [6] was inactive.

As for `CC1=CC[C@@H]2C[C@H]1C2(C)C`, the outcome in test [1], in test [2] and in test [5] was inactive.

Turning to `NS(=O)(=O)c1cc(C(=O)O)c(NCc2ccco2)cc1Cl`, the compound was classed as inactive in test [1], in test [2], in test [4] and in test [5]. Moreover, in test [3], the AC50 was 42.7 µM (active).

In the case of `CC1(C)CC(N)CC(C)(CN)C1` (stereo not drawn), the result in test [1], in test [2], in test [3], in test [4] and in test [5] was inactive.

Turning to `CCCCOCC(C)OCC(C)O` (stereo not drawn), the result in test [1], in test [2], in test [3] and in test [5] was inactive.

As for `CC(=O)CCc1ccc(O)cc1`, the compound was called inactive in test [1], in test [2], in test [3], in test [4] and in test [5].

As for `CC1=CC[C@@H](C(C)(C)O)CC1`, the call in test [1], in test [2], in test [3], in test [4] and in test [5] was inactive.

For `CC(=N[Si](C)(C)C)O[Si](C)(C)C`, the compound was called inactive in test [1], in test [2] and in test [5].

As to `C/C=C(\C)C(=O)OC/C=C(\C)CCC=C(C)C`, the result in test [1], in test [2], in test [4] and in test [5] was inactive. In test [3], the AC50 was 12.3 µM (active).

Take `S=c1[nH][nH]c(=S)s1`: the compound was called inactive in test [1], in test [2] and in test [4].

`CCCCCCCCCO`: the compound was classed as inactive in test [1], in test [3] and in test [4].

For `CC1COC(=O)O1` (stereo not drawn), the result in test [1] and in test [3] was inactive.

Take `CCCCCC#CC(=O)OC`: the call in test [1], in test [2] and in test [5] was inactive. The AC50 in test [3] is 12.9 µM (active).

In the case of `C=C(C)C(=O)OCCC(C)OC(=O)C(=C)C` (stereo not drawn), the call in test [1] was inactive. For the same compound, the AC50 in test [3] was 47 µM (active).

Take `CC(C)(C)C1CCC(O)CC1` (stereo not drawn): the compound was called inactive in test [1], in test [2], in test [3], in test [4] and in test [5].

For `O=c1cc[nH]cc1`, the result in test [1], in test [2] and in test [5] was inactive.

As for `NNC(=O)OCc1ccccc1`, the compound was classed as inactive in test [1], in test [2], in test [3], in test [4] and in test [5].

In the case of `CC(=O)Oc1c(C)c(C)c2c(c1C)CC[C@@](C)(CCC[C@H](C)CCC[C@H](C)CCCC(C)C)O2`, the result in test [2], in test [7], in test [3] and in test [4] was inactive.

As to `O=C(O)c1ccc(C(=O)O)c(C(=O)O)c1`, the compound was called inactive in test [2].

As to `O=C1CCC(=O)N1`, the compound was classed as inactive in test [2].

Consider `C=C(C)C(=O)OCCOCCOC(=O)C(=C)C`, for which the outcome in test [1], in test [3] and in test [4] was inactive.

On to `COc1cc(OC)c2ccc(=O)oc2c1`, for which the outcome in test [1], in test [3], in test [4] and in test [5] was inactive.

Consider `NCCN1CCNCC1`, for which the result in test [2], in test [7], in test [3], in test [4] and in test [5] was inactive.

Regarding `O=C(C=Cc1ccccc1)OCCCc1ccccc1`, the compound was called inactive in test [1] and in test [5]. Besides, the half-maximal activity concentration (AC50) in test [4] was 22.5 µM (active).

Take `CC(C)=CCCC(C)=CC(=O)O`: the call in test [1] and in test [4] was inactive. Further, in test [3], the half-maximal activity concentration (AC50) is 57.3 µM (active).

As to `O=C1OCc2ccccc21`, in test [2], the compound was called inactive.

In the case of `C=CC(C)CCCC(C)(C)O` (stereo not drawn), the result in test [2] was inactive.

For `CCCCCCCCOC(=O)c1ccc(O)cc1`, the compound was classed as inactive in test [1], in test [4] and in test [5].

On to `CCCCCCCCCOS(=O)(=O)O`, for which the call in test [1] and in test [4] was inactive. In test [3], the AC50 is 30.6 µM (active).

With `OCC=Cc1ccccc1`, in test [2], the compound was classed as inactive.

On to `CCCOC(=O)CC`, for which the call in test [1], in test [3] and in test [5] was inactive.

As for `CC1=C(C=O)C(C)(C)CCC1`, the compound was called inactive in test [1], in test [3] and in test [5]. Also, the AC50 in test [4] was 2.61 µM (active).
